Screens (PubChem)
Shown are actives, neighbours in structure and some others; about 6.3% of the full set was active somewhere.
MPTP inh – permeability transition pore inhibition; actives 1.4% (n = 360,000); isolated mouse mitochondria, Ca2+ swelling absorbance, 30 min; inhibition, % at 10 µM; AID 602449;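 active = inhibition of 50% or more, scaled per plate between neutral and stimulator controls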;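 also: 0% = DMSO wells given calcium and 100% = 1 mM EGTA wells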
TIM10 inh – growth inhibitors of TIM10 yeast strain. inhibition, % at 10 µM. S. cerevisiae TIM10 strain growth, BacTiter-Glo luminescence, 24 h. actives 1.4% (n = 330,000);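 active = inhibition of 40% or more at the single tested concentration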;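 also: wild-type TIM10 isogenic control strain grown at permissive 25 °C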
Mdm2 MdmX PPI – inhibitors of human Mdm2/MdmX interaction; O15151+Q00987; SaOS-2 split-luciferase Mdm2/MdmX complementation, luminescence; inhibition, % at 8 µM; actives 3% (n = 330,000);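 active = inhibition of at least 50% at 8 µM in the primary screen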
Target sequence (O15151 whole entry, looked up): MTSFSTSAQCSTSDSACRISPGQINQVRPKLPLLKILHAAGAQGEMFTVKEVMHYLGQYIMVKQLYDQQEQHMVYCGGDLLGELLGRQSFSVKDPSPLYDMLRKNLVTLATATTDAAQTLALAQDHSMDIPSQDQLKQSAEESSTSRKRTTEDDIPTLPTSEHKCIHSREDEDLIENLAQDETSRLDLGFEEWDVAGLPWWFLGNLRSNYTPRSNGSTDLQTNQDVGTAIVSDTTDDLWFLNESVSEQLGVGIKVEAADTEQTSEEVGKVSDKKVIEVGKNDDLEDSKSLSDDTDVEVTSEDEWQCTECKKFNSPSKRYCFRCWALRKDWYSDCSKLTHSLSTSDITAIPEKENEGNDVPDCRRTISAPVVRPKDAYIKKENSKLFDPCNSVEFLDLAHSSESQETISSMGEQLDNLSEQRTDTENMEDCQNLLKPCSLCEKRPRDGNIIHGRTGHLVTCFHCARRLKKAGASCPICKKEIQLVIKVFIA
Target sequence (Q00987 whole entry, looked up): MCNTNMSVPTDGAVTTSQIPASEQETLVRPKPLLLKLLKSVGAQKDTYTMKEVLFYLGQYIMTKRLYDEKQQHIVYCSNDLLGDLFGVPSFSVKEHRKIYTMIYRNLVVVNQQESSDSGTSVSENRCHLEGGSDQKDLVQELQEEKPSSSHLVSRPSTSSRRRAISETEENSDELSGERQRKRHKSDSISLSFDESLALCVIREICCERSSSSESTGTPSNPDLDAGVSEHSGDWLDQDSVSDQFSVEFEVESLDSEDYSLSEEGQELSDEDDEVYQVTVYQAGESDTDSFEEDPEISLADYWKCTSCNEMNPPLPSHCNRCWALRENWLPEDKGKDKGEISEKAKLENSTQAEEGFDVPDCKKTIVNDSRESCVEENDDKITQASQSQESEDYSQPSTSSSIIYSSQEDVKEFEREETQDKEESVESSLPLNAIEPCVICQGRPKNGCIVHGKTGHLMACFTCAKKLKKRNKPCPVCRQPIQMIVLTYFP
tim23-1 inh – inhibits growth of tim23-1 mutant yeast | inhibition, % at 20 µM | S. cerevisiae tim23-1 growth, BacTiter-Glo luminescence, 24 h | actives 1.3% (n = 330,000) | AID 463212;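 active = growth inhibition of the mutant yeast at or above 50%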;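 also: temperature-sensitive mutant grown at 25 °C; plate controls were DMSO-treated mutant yeast for no effect and medium wells lacking yeast for full effect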
tim10-1 inh – inhibits growth of tim10-1 mutant yeast | actives 2.2% (n = 330,000) | inhibition, % at 20 µM | AID 463190 | S. cerevisiae tim10-1 ts strain growth, BacTiter-Glo, 24 h;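 active = inhibition of at least 40%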;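 also: mutant grown at 25 °C; 0% = DMSO wells with yeast and 100% = wells holding no yeast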
Mdm2-MdmX conf – human Mdm2/MdmX binding inhibition, confirmed. actives 55% (n = 10,000). AID 489028. shares compounds with Mdm2 MdmX PPI. luminescent assay. inhibition, % at 8 µM; in the data active = inhibition above about 40%
FLuc counter – full-length luciferase inhibition in Mdm2/MdmX counter-screen; shares compounds with Mdm2 MdmX PPI; SaOS-2 full-length luciferase counterscreen, luminescence; inhibition, % at 8 µM; actives 77% (n = 6,200); AID 504607;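 active = mean inhibition at 8 µM reaching about 37%, which flags the compound as non-specific, limit read from the data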;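 also: p53-null SaOS-2 cells with luciferase driven by a doxycycline-inducible promoter; compound on cells about two nights before reading with doxycycline added after day one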
Starred values were filed as active, the others as inactive; · = not tested or not shown.

SMILES	MPTP inh	TIM10 inh	Mdm2 MdmX PPI	tim23-1 inh	tim10-1 inh	Mdm2-MdmX conf	FLuc counter
CCc1ccccc1Nc1nc(N)nc(COC(=O)c2cccn2C)n1	-2	28	54*	28	17	62*	196*
COc1ccc(NC(=S)Nc2ccc(OC(F)F)cc2)cn1	10	-17	3	4	15	·	·
Cc1ccc(S(=O)(=O)c2ncccc2[N+](=O)[O-])cc1	-1	-17	90*	27	36	77*	52*
COC(=O)C1=C(C)N(c2cccc(C)c2)C(=O)/C1=C\c1cccs1	1	9	2	35	9	·	·
CC(=O)c1ccc(NC(=O)C2CCCN(c3ncnc4c3nc3n4CCCCC3)C2)cc1 (centres undefined)	0	-25	29	8	8	·	·
COc1ccc(C[C@H]2CN3C(=NC[C@@H]3C(C)C)N2CCNC(=O)CCC2CCCCC2)cc1	2	11	36	11	14	·	·
COc1ccc(C(O)c2nc(-c3cccc(CO)c3)cs2)cc1 (centres undefined)	0	·	·	·	·	·	·
CCOC(=O)N1CCN(C(=O)Nc2ccc3nc(C)sc3c2)CC1	-1	6	20	-4	-3	·	·
COc1ccc(NC(=O)C2(c3ccc(NC(=O)c4ccc(OC)c(OC)c4)cc3)CCCC2)cc1	1	19	55*	1	10	21	·
Cc1cn([C@H]2C[C@H](O)[C@@H](CNCc3cccn3-c3nccs3)O2)c(=O)[nH]c1=O	-1	·	·	·	·	·	·
O=C(C[C@@H]1CC[C@H](NC(=O)Cc2ccccn2)[C@@H](CO)O1)NCCc1ccccc1	-1	·	·	·	·	·	·
Fc1ccccc1C1c2cccn2CCN1C(=S)Nc1cccc(Br)c1 (centres undefined)	3	24	-1	27	25	·	·
COc1cc2nc(N(CCCN(C)C)C(=O)c3ccc(S(=O)(=O)N4CCc5ccccc5C4)cc3)sc2cc1OC	30	2	30	7	11	·	·
CCCCC(=O)NC(=S)Nc1cccc(Cl)c1N1CCCCC1	3	14	27	9	24	·	·
COc1ccc(-c2cc(C(=O)N/N=C/c3sccc3C)c3ccccc3n2)c(OC)c1	0	24	88*	35	33	87*	31
CC(C)CNC(=O)C1(C)CCCN1Cc1ccc(S(C)(=O)=O)cc1 (centres undefined)	0	·	·	·	·	·	·
O=C(Nc1ccc(Cl)c([N+](=O)[O-])c1)Nc1nc2ccccc2s1	·	10	85*	33	-5	40	85*
CCOC(=O)/C=c1\s/c(=C\c2ccc(C(=O)OC)cc2)c(=O)n1CC(=O)Nc1ccccc1	6	-1	62*	9	10	15	·
COc1ccc2c(c1OC)C(=O)OC2Nc1nc(-c2ccc([N+](=O)[O-])cc2)cs1 (centres undefined)	0	-1	-9	15	-11	·	·
CCc1ccc(NC(=O)CSc2nc3n[nH]c(C)c3c(=N)n2-c2cccc(OC)c2)cc1	-1	16	66*	31	13	56*	61*
CCCS(=O)(=O)NC(=O)C1(C)CCN(C(=O)c2ccc(C(=O)OC)cc2)C1 (centres undefined)	0	·	·	·	·	·	·
Cc1cccc(NC(=O)c2nc[nH]c2C(=O)NC2CCN(C(=O)OC(C)(C)C)CC2)c1	0	29	55*	20	21	26	·
NC(N)=Nc1nc(-c2ccccc2)c2ccccc2n1	12	-5	62*	-3	-35	39	·
O=C(O)C(c1ccccc1)N1C(=O)/C(=C/c2cccs2)SC1=S (centres undefined)	3	6	4	16	-12	·	·
COc1cc(C#Cc2c(-c3cncn3C)n(C)c3ccc(-c4cnc(N5CCOCC5)nc4)cc23)cc(OC)c1	0	8	81*	25	16	14	·
SMILES	MPTP inh	TIM10 inh	Mdm2 MdmX PPI	tim23-1 inh	tim10-1 inh	Mdm2-MdmX conf	FLuc counter
CC1(C(=O)NCCC#N)CCN1C(=O)c1ccccc1CCc1ccccc1 (centres undefined)	-1	·	·	·	·	·	·
CCCCC(=O)N(C)c1c(C)nc2ccc(C(=O)Nc3cccc(OC)c3)cn12	0	·	·	·	·	·	·
CC(=O)Nc1ccc(OCc2cn(CC(=O)c3ccc(O)cc3)nn2)cc1	0	·	·	·	·	·	·
CCCCC(=O)Nc1ccc(C(=O)NNC(=O)CCc2ccccc2)cc1	1	-8	-27	-6	-1	·	·
O=C(CCCN1C(=O)/C(=C\c2cccs2)SC1=S)Nc1ccc(O)cc1	2	5	78*	31	13	71*	32
Fc1ccccc1-n1cc(-c2ccccc2)[nH]c1=S	0	38	-21	31	33	·	·
CCCCC(=O)Nc1ccc(C(=O)NNC(=O)c2ccc(C)c(Br)c2)cc1	9	-22	65*	-26	-8	31	43*
COc1ccc(C[C@H]2CN3C(=NC[C@@H]3Cc3ccccc3)N2CCNC(=O)CCC2CCCCC2)cc1	2	8	88*	9	16	28	54*
CC1c2cc3c(cc2CCN1C(=O)c1cccc(Cl)c1)OCCCO3 (centres undefined)	6	-12	57*	6	36	44*	62*
COc1ccc(C(=O)N(C)CCCC2CCCC2)cc1OC1CCN(C(C)C)CC1	1	12	55*	14	10	36	72*
C=CCn1cc(CN2CCC(C(=O)Nc3cccc(-c4cccc(F)c4)c3)CC2)c(C)n1	2	21	51*	18	17	31	·
O=c1cc(N2CCN(c3cccc(Cl)c3)CC2)[nH]c(=O)n1C1CCCCC1	-6	-1	84*	-16	0	72*	40*
CCn1cc([N+](=O)[O-])c(C(=O)N2N=C(c3ccc4ccccc4c3)CC2c2ccccc2O)n1 (centres undefined)	0	22	61*	13	18	59*	86*
O=C(Nc1cccc(-c2csc(Nc3ccc(Cl)cc3)n2)c1)c1cccc(C(F)(F)F)c1	7	25	58*	35	18	-6	·
COC(=O)c1ccc(CSC2=NC[C@@H]3[C@@H]4C(=O)N(Cc5ccccc5)C(=O)[C@@H]4[C@](Cc4ccccc4)(C(=O)OC)N23)cc1	0	6	49	49	25	·	·
CCOc1ccc(CCN2C(=S)N([C@@H](Cc3ccc(O)cc3)CN3CCC[C@@H]3CN3C(=S)NC[C@@H]3Cc3ccccc3)C[C@@H]2Cc2ccc(O)cc2)cc1	1	·	·	·	·	·	·
COc1ccc(Cl)cc1C(=O)Nc1ccncc1	-1	4	34	22	7	·	·
CCS(=O)(=O)c1ncc(Cl)c(C(=O)Nc2ccccc2OC)n1	0	-14	96*	18	-5	100*	45*
C=CCn1cc(CN2CCC(C(=O)Nc3ccc(Oc4cccnc4)cc3)CC2)c(C)n1	-1	10	4	-2	-9	·	·
